Assay results published in PubChem BioAssay AID770 (SRMLSC, 2007).
In all, about 3,300 compounds went through this assay and fewer than 10 were called active.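 Rule for the calls: active = growth inhibition above 90% in viable cell count at a single dose; inactive = growth inhibition below 90%.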 The list is a sample of the results.

Test: HT29 colon tumor cell growth inhibition, primary screen, imaging, high content imaging, 24 h, CellTiter-Glo (AID 770);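 for condensed nuclei: share of cells whose nuclear area falls below control median minus 1.5 SD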
Conditions: HT29 cell number by imaging, at 10 µM, stronger effect = higher value; for condensed nuclei: measured here: percent cells with condensed nuclei
[1] = measured here: ATP CellTiter-Glo viability

C=CCOC(=O)C1=C(C)OC(N)=C(C#N)[C@@]12C(=O)N(CC(N)=O)c1ccccc12
growth inhibition: 19% (inactive)
growth inhibition [1]: -1.1%
condensed nuclei: 5.52%

Cc1c(N=Cc2c(O)n(CCc3ccccc3)c(=O)[nH]c2=O)c(=O)n(-c2ccccc2)n1C
growth inhibition: 23.4% (inactive)
growth inhibition [1]: 16.4%
condensed nuclei: 7.53%

CCCCCCn1c(O)c(C=Nc2c(C)n(C)n(-c3ccccc3)c2=O)c(=O)[nH]c1=O
growth inhibition: -5.94% (inactive)
growth inhibition [1]: -9.79%
condensed nuclei: 3.03%

C/C(Cl)=C/CC1(CN2CCCC2=O)C(=O)NC(=O)NC1=O
growth inhibition: -10.6% (inactive)
growth inhibition [1]: -8.34%
condensed nuclei: 2.87%

CCOc1ccccc1-n1c(O)c(C=Nc2c(C)n(C)n(-c3ccccc3)c2=O)c(=O)[nH]c1=O
growth inhibition: 100% (active)
growth inhibition [1]: -85.3%
condensed nuclei: 5.62%

Cc1c2ccncc2c(C)c2c1[nH]c1ccccc12
growth inhibition: 95.1% (active)
growth inhibition [1]: 46.4%
condensed nuclei: 18.1%

CCCCCCn1c(O)c(C=NC2CCN(Cc3ccccc3)CC2)c(=O)[nH]c1=O
growth inhibition: 3.03% (inactive)
growth inhibition [1]: 23.3%
condensed nuclei: 1.13%

Cn1c(O)c(C=NC2CCN(Cc3ccccc3)CC2)c(=O)n(C)c1=O
growth inhibition: 26.8% (inactive)
growth inhibition [1]: 3.87%
condensed nuclei: 6.67%

c1ccc2c(c1)[nH]c1cnccc12
growth inhibition: 36.4% (inactive)
growth inhibition [1]: 17.6%
condensed nuclei: 3.43%

CN1CC[C@@]23CCCC[C@@H]2[C@@H]1Cc1ccc(O)cc13
growth inhibition: -3.31% (inactive)
growth inhibition [1]: -18.2%
condensed nuclei: 4.84%
